Shown are actives, neighbours in structure and some others; about 2.4% of the full set was active somewhere.
D2 antagonist – antagonizes the human D2 dopamine receptor; P14416; HEK293 TREx D2 cells, calcium flux, dopamine EC80; inhibition, % at 10 µM; actives 2% (n = 340,000); in the data active = inhibition above about 30%; inactive = below that, where a call was filed; note: 0% is about no effect
Target sequence (P14416 whole entry, looked up): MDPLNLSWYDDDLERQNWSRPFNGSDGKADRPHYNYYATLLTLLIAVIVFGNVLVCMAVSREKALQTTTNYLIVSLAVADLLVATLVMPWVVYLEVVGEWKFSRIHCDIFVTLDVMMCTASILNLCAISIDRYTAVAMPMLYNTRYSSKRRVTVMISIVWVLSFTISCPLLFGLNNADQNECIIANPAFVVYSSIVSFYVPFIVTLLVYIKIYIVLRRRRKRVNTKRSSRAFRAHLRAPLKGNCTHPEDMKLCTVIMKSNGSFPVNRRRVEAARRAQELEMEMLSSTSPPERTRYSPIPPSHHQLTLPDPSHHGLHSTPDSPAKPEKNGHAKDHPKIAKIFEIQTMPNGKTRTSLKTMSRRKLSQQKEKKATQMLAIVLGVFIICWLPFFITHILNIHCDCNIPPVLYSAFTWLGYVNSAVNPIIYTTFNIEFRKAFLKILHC
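In this primary screen, negative modulation is detected by tracking calcium flux after an EC80 dopamine challenge in inducible HEK293 T-REx D2 cells preexposed to test compound for 180 s.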
D2 ag-1 – agonists of human D2 dopamine receptor (beta-arrestin); P14416; DiscoveRx PathHunter D2 beta-arrestin, luminescence, 90 min; 100% = 57 uM dopamine signal; activation, % (concentration not given with the values); actives 0.084% (n = 360,000); AID 624465; in the data active = activation above about 40%; inconclusive = between about 15% and that limit
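DiscoveRx PathHunter D2 beta-arrestin cells (2,100/well) attached overnight, then compound-stimulated 90 min at 37 C in HBSS/10 mM HEPES/0.1% Tween-20 buffer; beta-galactosidase complementation read by luminescence after 1 h at ambient temperature. Dopamine 57 uM final (EC100) as control.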
D2 PAM-1 – positive allosteric modulators of human D2 dopamine receptor; AID 485347; potentiation, % at 10 µM; actives 0.34% (n = 340,000); P14416; HEK293 T-REx D2, calcium flux, EC20 dopamine potentiation;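 active = potentiation over 3 SD above the plate norm, cut at about 30% in these data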; note: 0% is about no effect
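Tetracycline-induced HEK293 T-REx cells force-coupled to calcium signalling expressed D2; compounds were pin-added after a 10 s baseline, read kinetically 180 s, then an EC20 dopamine challenge followed with a further 180 s calcium read.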
D2 PAM-2 – positive allosteric modulators of human D2 dopamine receptor | potentiation, % (test concentration not listed) | actives 0.23% (n = 360,000) | P14416 | DiscoveRx D2 beta-arrestin cells, luminescence, 90 min; 100% = 57 uM dopamine signal | AID 624464; in the data active = potentiation above about 50%; inconclusive = mostly about 30% to 49%
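PathHunter beta-arrestin assay in DiscoveRx D2 cells. Compounds were added with an EC20 of dopamine (50 nM final) for 90 min at 37 deg C. Luminescence was read 1 h after detection reagent, with 57 uM dopamine as the EC100 control.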
D2 ag-2 – D2 dopamine receptor (human) agonism. HEK293 T-REx D2 cells, calcium flux agonist mode. P14416. AID 485358. activation, % at 2 µM. actives 0.53% (n = 340,000);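 active = activation over 3 SD above normal in the single-dose calcium agonist read, cut at about 30% in these data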; note: 0% is about no effect
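Agonism is scored from calcium flux in a force-coupled, inducible HEK293 cell line expressing D2, read kinetically for 180 s after compound addition against dopamine controls.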
The depositor's hits bear a star; ? = inconclusive; . = not tested or not shown.

SMILES	D2 antagonist	D2 ag-1	D2 PAM-1	D2 PAM-2	D2 ag-2
COc1cc(C#N)ccc1OCC(=O)N1CCc2ccccc2C1	2	-6	38*	-6	-1
CC1CCCN(S(=O)(=O)c2ccc(NC(=O)c3nc(SC(C)C)ncc3Cl)cc2)C1 (centres undefined)	.	.	16	.	1
CCCCNc1ccc(C(CC(N)=O)NC(=O)Cc2cccc3ccccc23)cc1[N+](=O)[O-] (centres undefined)	-1	-1	-5	-1	1
CCOc1ccc(CCNC(=O)c2ccc3c(c2)nc2n3CCOC2)cc1OCC	.	.	-10	.	1
Fc1ccc(N2CCN(Cc3c[nH]c4ccccc34)CC2)cc1	93*	.	-23	.	2
CCCCN(C)CCCNC(=O)c1ccc2c(c1)N(CC)C(=O)c1ccccc1S2=O (centres undefined)	70*	-4	-32	-19	-1
CC(=O)c1c(NCc2ccccc2)nc(=O)n(-c2ccccc2)c1C	40*	-7	-7	-12	1
O=C(NC1CCCc2ccccc21)c1ccc2c(c1)sc1nc(-c3ccccc3)cn12 (centres undefined)	.	.	-8	.	0
O=C(Oc1ccccc1Cl)c1ccc2c(=O)n3c(nc2c1)CCC3	8	10	19	-12	0
CC(C)C(NC(=O)c1ccco1)C(=O)NCC(c1ccco1)N(C)C (centres undefined)	12	-3	33*	-7	0
O=C(CN1CCN(Cc2ccccc2)CC1)N1CCCc2ccccc21	32*	-7	-17	-23	-1
Nn1c(SCC(=O)Nc2ccccc2F)nnc1C1CCCCC1	-9	2	37*	-10	0
CCOC(=O)/C=c1\s/c(=C\c2ccc3c(c2)OCCO3)c(=O)n1CC(=O)NCC1CCCO1 (centres undefined)	55*	-2	-4	-8	0
COc1ccc(CN2CCC(CO)(Cc3ccccc3)CC2)cc1Cn1cccn1	37*	-6	-18	-5	-1
Cc1ccc(N2C(=O)c3ccccc3NC2C(C)Cc2ccc3c(c2)OCO3)cc1 (centres undefined)	34*	-3	-1	-3	1
Cc1c(O)c(CN2CCCCC2)cc2c1oc(=O)c1ccccc12	66*	-2	-13	-52	-1
CCC(C(=O)Nc1ccc(C(C)=O)cc1)n1cnc2nc3c(cc2c1=O)CCCC3 (centres undefined)	.	.	6	.	-1
CCc1cccc(NC(=O)CSc2ncccc2C(=O)Oc2ccccc2Cl)c1	.	.	12	.	-1
CCNC(=O)CC1C(=O)N(CC)C(=S)N1NC(=O)c1ccc(Cl)cc1 (centres undefined)	-8	-2	2	-8	0
CCOC(=O)C1CCCN(Cc2ccc(OCC)cc2)C1 (centres undefined)	28	-2	-27	-11	42*
c1cnc2ccc(C(c3nnnn3C3CCCCC3)N3CCCCC3)cc2c1 (centres undefined)	5	-3	42*	-18	1
O=C(Nc1ccc(-n2nncc2-c2ccco2)cc1)c1cccc(F)c1	42*	-2	-3	-13	0
C=CC[N+](C)(C)CCCNC(=O)/C=N/O	62*	-2	-1	-8	-1
CC1=C(c2ccc(C(C)C)cc2)S(=O)(=O)N=C1N1CCN(c2ccccc2F)CC1	.	.	2	.	-1
CC(=O)c1sc(N/N=C\c2cccc(Br)c2)nc1C	-19	?	7	92*	2
SMILES	D2 antagonist	D2 ag-1	D2 PAM-1	D2 PAM-2	D2 ag-2
COc1ccccc1CNC(=O)Cc1ccc(C)cc1	-19	2	-2	-6	0
C/C(CC(=O)N1CCN(C=O)CC1)=N\NC(=O)c1cc2ccccc2cc1O	7	-6	-10	51*	0
CCOC(=O)CSc1nnc(COc2ccc3ccccc3c2)o1	34*	-1	6	0	0
O=C(Cc1ccccc1)N1CCN(c2ccccc2F)CC1	-11	7	-5	-2	9
CCCC(=O)Nc1nc2c(s1)CC(C(C)(C)C)CC2 (centres undefined)	.	.	4	.	0
CN(C)c1ccc(C(=O)N2CCC2(C)C(=O)O)cc1 (centres undefined)	.	-1	.	-2	.
CC(=O)Nc1cccc(NC(=O)CSc2nnnn2-c2ccc3c(c2)OCO3)c1	2	.	-10	.	0

Compound activity (PubChem)
